Bioassay records (PubChem BioAssay)
ELG1 repair inh: ELG1-dependent DNA repair inhibition; AID 504467; HEK293T ELG1-luciferase reporter, luminescence, 16 h; DNA damage induced by 5-fluorouridine; Potency, µM (titrated, usually from 46.1 µM), for inactives: top-dose activity change, negative = inhibition, usual class: inhibitors; actives 2.3% (n = 330,000); also: potency is read from the fitted curve at half-maximal effect; nearly all actives have a fitted effect of over 55% in size
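5-Fluorouridine DNA damage + compound/DMSO, 2,000 cells/well, 16 h, 37 °C/5% CO2. ONE-Glo, 30 min RT, luminescence. Readout = decrease in reporter signal.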
TDP1 cell CPT: DT40-hTDP1 cell growth loss with CPT. Potency, µM (top dose mostly 46.2 µM), for the others: at the highest dose activity change, negative = growth inhibition, hits mostly inhibitors. actives 12% (n = 420,000). chicken DT40 Tdp1-/-;hTDP1 cells + 20 nM CPT, ATP luminescence, 48 h; also: potency is read from the fitted curve at half-maximal effect; nearly all actives have a fitted effect of over 55% in size
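Chicken DT40 Tdp1-/- cells stably complemented with human TDP1 were seeded at 400 cells/well in medium containing 20 nM camptothecin, exposed to pin-transferred compounds, and grown at 37 °C for at least 48 hr. Viability was read as ATP luminescence.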
TDP1 cell noCPT: qHTS for Inhibitors of human tyrosyl-DNA phosphodiesterase 1 (TDP1): qHTS in cells in absence of CPT; DT40 Tdp1-/- hTDP1 cells, no CPT, ATP luminescence, 48 h; Potency, µM (highest dose often 46.2 µM), inactives show at the top dose activity change, negative = growth inhibition, actives largely listed as inhibitors; actives 15% (n = 420,000); AID 686978, 2013; also: potency is read from the fitted curve at half-maximal effect; nearly all actives have a fitted effect of over 55% in size
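A cellular qHTS used chicken DT40 cells lacking endogenous Tdp1 but carrying stably transfected human TDP1. Compounds were applied without camptothecin, and cell growth kinetics were judged by ATP-dependent luminescence after ≥48 hr.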
HT1080 IDH1KD tx: toxicity to HT-1080 IDH1 knockdown cells (counter line); HT-1080 IDH1 knockdown viability, ATP luminescence, 48 h; Potency, µM (highest dose often 46.1 µM), inactives show at the top dose activity, negative = toxicity, actives largely listed as cytotoxic; actives 2% (n = 360,000);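 also: potency is read from the fitted curve at half-maximal effect; 0% = DMSO wells and -100% = cell-free medium wells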
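% activity derives from luminescence (CellTiter-Glo), normalised to DMSO and no-cell wells. HT-1080-IDH1KD cells, 750/well, had 48 h compound exposure at 37 °C.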
IL1B secr inh: inflammasome signaling inhibition, IL-1 beta readout; actives 4.7% (n = 360,000); AID 743279; activity change, % at 57.5 µM; THP-1 LPS/ATP IL-1B secretion, AlphaLISA, 16 h; active compounds read low; in the data active = activity change below about -50%; inconclusive = mostly about -30% to -49%
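Secreted IL-1B measured by AlphaLISA bead assay after 16 h compound exposure of THP-1 cells; compounds (final up to 57.5 uM) added 1 h before LPS (250 ng/mL) and ATP (1.25 mM) stimulation; lower signal means less secretion.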
HT1080NT lethal: kills 2HG-producing HT-1080-NT fibrosarcoma cells | actives 1.6% (n = 360,000) | HT-1080-NT fibrosarcoma viability, CellTiter-Glo ATP luminescence, 48 h | Potency, µM (doses to about 46.1 µM), without a hit: at the top dose activity, negative = less viability, most hits filed as cytotoxic | AID 686970;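 also: NT is the 2HG producing partner of a matched IDH1 knockdown line; potency is read from the fitted curve at half-maximal effect; 0% = DMSO-treated cells and -100% = media-only wells without cells; nearly all actives have a fitted effect of over 55% in size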
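Compounds were tested in concentration-response format on HT-1080-NT cells for 48 hours at 37 degrees C. Cell viability came from CellTiter-Glo luminescence; curves were classified by r2, response magnitude and activity.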
* marks the source's active call; other numbers are inactive results; ? = inconclusive; . = no result shown; [ ] = another dose, or the depositor's remark. Rows were chosen to be rich in hits. Some 19% of all compounds tested hit in one or more screens of this group. Unless noted, calls follow the shape of the dose curve; as a rule, active = well fitted curve in the direction sought with a large enough effect; inconclusive = small, poorly fitted or top-dose-only effect, or another doubt; inactive = no such curve, though single readings can be large; an effect the other way counts as inactive or inconclusive. Unless noted, % is scaled to controls: 0 for no effect and ±100 for the full control effect.

SMILES | ELG1 repair inh | TDP1 cell CPT | TDP1 cell noCPT | HT1080 IDH1KD tx | IL1B secr inh | HT1080NT lethal
Cc1ccc2onc(CC(=O)N3CCN(c4ccccc4)CC3)c2c1 | . | -43% | ? | . | . | .
Cc1ccnc2ccc(Br)cc12 | . | -25% | -21% | . | . | .
C#CCOCCOCCOCCNc1nc(N2CCN(C(=O)CCCCCCCCCCNC(=O)[C@H](CCCCN)n3cc(CCO)nn3)CC2)nc(N2CCN(C(=O)CCCCCCCCCCNC(=O)[C@H](CCCCN)n3cc(CCO)nn3)CC2)n1 | 3% | ? | ? | -2% | -55* | -6%
CCOc1ccc(NC(=O)c2cc(S(=O)(=O)N3CCc4ccccc43)ccc2F)cc1 | . | 8.2µM* | 9.2µM* | . | . | .
COc1ccc(/C=N\NC(=O)c2cccc([N+](=O)[O-])c2)cc1Cn1cc([N+](=O)[O-])cn1 | 15µM* | . | . | . | . | .
FC(F)(F)c1cccc(-c2ccc(/C=N/Nc3nncc(-c4ccccc4)n3)o2)c1 | 7% | ? | 9.2µM* | 5% | 7 | 5%
CCOC(=O)c1c(NC(=O)c2ccoc2C)sc(C(=O)N(C)C)c1C | 7.3µM* | -28% | 23µM* | -7% | -20 | -16%
CC(=O)Oc1ccc(C(=O)NC(C)CCc2ccccc2)cc1 (centres undefined) | ? | -8% | -10% | 2% | -1 | 1%
COc1cc(C(=O)O/N=C2\CCCc3c2ccc(OC)c3[N+](=O)[O-])cc(OC)c1OC | 11% | 10µM* | 3.3µM* | -1% | -4 | -4%
CCCN(CC(=O)Nc1ccccc1OC)C(=O)c1ccccn1 | 13% | -1% | -3% | 19% | -6 | 6%
O=S(=O)(Cc1ccccc1)c1ccccc1-c1nnc(-c2ccccc2)o1 | ? | 16µM* | 16µM* | 0% | -8 | 0%
CCc1nnc(NC(=O)CSc2nnc(-c3cc4ccccc4cc3O)n2CC)s1 | ? | -23% | ? | -14% | 0 | -10%
COCCn1c(SCC(=O)Nc2cccnc2Cl)nc2cc(Cl)ccc2c1=O | ? | 6% | -21% | -2% | -11 | -6%
O=C(OC(C(=O)NCc1ccc2c(c1)OCO2)c1ccncc1)c1ccc(Cl)nc1 (centres undefined) | 14% | 13% | 1% | 7% | -11 | 8%
Cc1cc(C)c2nc(C)cc(Nc3cccc(C(=O)O)c3)c2c1 | . | -10% | 0% | . | . | .
O=C(CN1C2CCCC1CC(NC(=O)C1CCCCC1)C2)Nc1ccccc1 (centres undefined) | 2% | 15µM* | ? | 0% | 17 | -16%
COc1cccc(CNC(=O)c2ccc(-c3nc(COc4ccccc4)c(C)o3)cc2)c1 | . | 15µM* | 9.2µM* | . | . | .
COc1cccc2[nH]c3ccccc3c(=O)c12 | 26% | -94% | ? | 2% | 0 | 2%
Cc1noc(C)c1-c1ccc(C(=O)NCc2cccnc2)c2occc12 | . | 13µM* | 18µM* | -18% | 79 | -8%
CC(C)c1cnc2c(c1SCC(=O)N1CCCCC1)c(=O)n(C)c(=O)n2C | . | 23µM* | ? | . | . | .
CCC(C)Cn1c(C)nc2ccccc21 (centres undefined) | 9.2µM* | ? | 10µM* | -1% | 38 | 2%
Cc1cccc(OCCCC(=O)NNC(=O)CCN2CCN(c3ccccc3)CC2)c1 | -3% | ? | ? | 5% | -3 | 4%
O=C(CSc1nc2ccc(Cl)cc2[nH]1)NCCc1ccc(Cl)cc1 | -16% | ? | ? | -25% | -17 | ?
CCCn1c(=O)c(C(=O)N/N=C/c2ccccc2F)c(O)c2ccccc21 | ? | 17% | 20% | 16% | 0 | 30%
CC(=O)Nc1ccc(NCCc2ccco2)cc1 | . | 7% | 1% | 8% | 14 | 15%
SMILES | ELG1 repair inh | TDP1 cell CPT | TDP1 cell noCPT | HT1080 IDH1KD tx | IL1B secr inh | HT1080NT lethal
CCN(CC)CCOC(=O)c1cccnc1 | . | 2% | -8% | . | . | .
N=c1oc2cc(O)ccc2cc1C(=O)Nc1ccccn1 | 8% | . | . | . | . | .
Cc1cc(SCC(=O)c2cccs2)nc2ccccc12 | ? | 16µM* | ? | -9% | 39 | -15%
COc1ccccc1-c1sc2ccccc2c1-c1ccc2c(c1)OCO2 | 4% | 23µM* | ? | -5% | 0 | -21%
COc1cc(OC)c(C(=O)Nc2cccc3ccccc23)cc1OC | ? | ? | ? | 10% | -5 | -2%
COc1ccccc1N1CCN(c2nc(CNC(=O)c3sc(C)nc3C)nc3ccccc23)CC1 | . | 6.5µM* | 5.2µM* | . | . | .
CCc1nc2ccc(C(=O)N(C)C(C)C)cn2c1N(CCC(C)C)CCN(C)C | . | -27% | -27% | 3% | -4 | 2%
Cc1ccccc1NC(=O)c1ccccc1OCC(=O)Nc1ccc(Br)cc1 | . | ? | 14µM* | . | . | .
CCOc1ccccc1CNC(=O)c1cnc2sc(N3CCC(C)CC3)nn2c1=O | . | -19% | -11% | . | . | .
COc1ccc(CN2CCN(c3cccc(C)c3C)CC2)cc1OC | ? | -9% | 16% | 8% | 41 | 19%
O=C(Nc1ccc(F)cc1)C1CCN(c2ncnc3c2nc2n3CCCCC2)CC1 | ? | ? | 18µM* | 2% | -1 | 0%
CC1(C)c2ccccc2-c2nc3ccccc3cc2C1O (centres undefined) | ? | ? | ? | -24% | 20 | -15%
COC(=O)C[C@H]1c2cc(C(F)(F)F)ccc2S(=O)(=O)N1C(C)C | . | -8% | ? | . | . | .
COc1ccc(C2=NOC(COc3ccc4c(C)cc(=O)oc4c3)C2)c(OC)c1 (centres undefined) | ? | 4.1µM* | 5.2µM* | 5.8µM* | 0 | ?
Nc1nc(N)c(Br)c(Nc2ccc(Cl)c(Cl)c2)n1 | . | ? | ? | ? | 28 | -4%
Cn1c(=O)n(C)c2cc([N+](=O)[O-])c(N3CCN(C(=O)C(C)(C)C)CC3)cc21 | -13% | 16µM* | 13µM* | -8% | 5 | -6%
COc1ccc(S(=O)(=O)N2CCOCC2)cc1NC(=O)CCNC(=O)c1ccc(Br)cc1 | 3% | ? | ? | -23% | 11 | -3%
CCOc1cc(S(=O)(=O)N2CC=C(c3ccc(F)cc3)CC2)c(OCC)cc1-n1cnnn1 | 5.8µM* | 15µM* | 10µM* | -41%[9.24 µM] | 40 | -3%
COc1ccc(-c2csc(C(C)(NC(C)=O)c3ccccc3)n2)cn1 (centres undefined) | . | ? | ? | 2% | -4 | 11%
